{"source": "PubChem BioAssay", "biological_target": "Pantothenate synthetase (Mycobacterium tuberculosis (strain ATCC 25618 / H37Rv)) (UniProt P9WIL5)", "sequence (P9WIL5 whole entry, looked up)": "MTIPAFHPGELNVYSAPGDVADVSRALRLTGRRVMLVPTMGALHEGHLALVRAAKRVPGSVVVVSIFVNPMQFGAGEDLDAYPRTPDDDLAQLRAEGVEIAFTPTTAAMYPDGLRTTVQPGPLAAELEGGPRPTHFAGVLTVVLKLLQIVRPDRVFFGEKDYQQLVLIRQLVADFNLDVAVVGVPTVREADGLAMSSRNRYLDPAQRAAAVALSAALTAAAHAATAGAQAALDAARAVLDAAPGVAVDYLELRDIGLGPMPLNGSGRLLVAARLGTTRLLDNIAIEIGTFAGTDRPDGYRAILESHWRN", "test": "Recombinant Mtb pantothenate synthetase (PanC) inhibitors, coupled enzyme, confirmatory (AID 375);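 note: 0% = full reaction with vehicle and 100% = no enzyme background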", "details": "coupled enzyme assay; at 10 µM, active compounds read high", "note": "A number with no mark means an inactive call. The rule behind the calls is not given here.", "data": [{"molecule": "COc1ccc(Cc2nnc(NC(=O)Cc3cccs3)s2)cc1", "values": [{"measurement": "inhibition", "value": 0, "unit": "%"}]}, {"molecule": "CN1C(=O)C(O)(CC(=O)c2ccc3c(c2)OCO3)c2ccccc21", "note": "(stereo unspecified)", "values": [{"measurement": "inhibition", "value": 0, "unit": "%"}]}, {"molecule": "Cn1c(/C(C#N)=C/Nc2ccccn2)nc2ccccc21", "values": [{"measurement": "inhibition", "value": 0, "unit": "%"}]}, {"molecule": "Cc1cc2c(nn1)CCC/C2=N\\O", "values": [{"measurement": "inhibition", "value": 2, "unit": "%"}]}, {"molecule": "Cc1nnc(NC(=O)c2ccccc2F)s1", "values": [{"measurement": "inhibition", "value": 0, "unit": "%"}]}, {"molecule": "CN(C)/C=c1\\sc2c(C#N)cc(C(=O)c3ccc(Br)cc3)n2c1=O", "values": [{"measurement": "inhibition", "value": 5, "unit": "%"}]}, {"molecule": "COC(=O)C(C#N)C(=C1C(=O)CC(C)(C)CC1=O)c1ccc(O)cc1", "note": "(stereo unspecified)", "values": [{"measurement": "inhibition", "value": 0, "unit": "%"}]}, {"molecule": "COCCNC(=O)C(c1cccc(OC)c1)N(Cc1cccs1)C(=O)Cn1nnc2ccccc21", "note": "(stereo unspecified)", "values": [{"measurement": "inhibition", "value": 0, "unit": "%"}]}, {"molecule": "Cc1ccc2c(c1)-c1c(cnn1CC(=O)Nc1ccccc1N1CCN(C)CC1)CO2", "values": [{"measurement": "inhibition", "value": 0, "unit": "%"}]}, {"molecule": "Cn1cccc1Cc1nnc(SCC(=O)N2CCOCC2)n1-c1ccc(F)cc1", "values": [{"measurement": "inhibition", "value": 0, "unit": "%"}]}, {"molecule": "O=C1N(CCCCN2C(=O)C3(OCCO3)c3ccccc32)c2ccccc2C12OCCO2", "values": [{"measurement": "inhibition", "value": 0, "unit": "%"}]}, {"molecule": "CCOCCCNS(=O)(=O)c1ccc2c(c1)oc(=O)n2CC(=O)OCC", "values": [{"measurement": "inhibition", "value": 8, "unit": "%"}]}, {"molecule": "C=CCn1c(C)cc(C(=O)CSc2nc3ccccc3o2)c1C", "values": [{"measurement": "inhibition", "value": 9, "unit": "%"}]}, {"molecule": "COc1ccc(CNC(=O)C(c2ccco2)N(Cc2cccs2)C(=O)Cc2cccs2)cc1", "note": "(stereo unspecified)", "values": [{"measurement": "inhibition", "value": 0, "unit": "%"}]}, {"molecule": "N#Cc1c(NCc2ccccc2)ccnc1NCc1cccnc1", "values": [{"measurement": "inhibition", "value": 0, "unit": "%"}]}, {"molecule": "COC(=O)CCCCC(=O)C1C(=O)CC(C)(C)C(C(=O)OC)C1=O", "note": "(stereo unspecified)", "values": [{"measurement": "inhibition", "value": 0, "unit": "%"}]}, {"molecule": "CC(NC(=O)Nc1ccccc1)C(c1cccs1)N1CCOCC1", "note": "(stereo unspecified)", "values": [{"measurement": "inhibition", "value": 0, "unit": "%"}]}, {"molecule": "CCOc1ccc(N(CC(=O)NCc2ccco2)S(=O)(=O)c2ccc(OC)c(OC)c2)cc1", "values": [{"measurement": "inhibition", "value": 0, "unit": "%"}]}, {"molecule": "O=C(c1ccc(Cl)cc1)N(Cc1cccs1)C1CCS(=O)(=O)C1", "note": "(stereo unspecified)", "values": [{"measurement": "inhibition", "value": 0, "unit": "%"}]}, {"molecule": "O=C(NCc1cccnc1)c1ccccn1", "values": [{"measurement": "inhibition", "value": 0, "unit": "%"}]}, {"molecule": "N#CC1=C(N)OC(c2ccccc2)=C(C#N)C1c1ccc2c(c1)OCO2", "note": "(stereo unspecified)", "values": [{"measurement": "inhibition", "value": 0, "unit": "%"}]}, {"molecule": "Cc1ccccc1N1OC2C(=O)N(c3ccc(F)cc3)C(=O)C2C1c1ccccn1", "note": "(stereo unspecified)", "values": [{"measurement": "inhibition", "value": 3, "unit": "%"}]}, {"molecule": "CCCCCC1CC(CC(=O)O)C(=O)O1", "note": "(stereo unspecified)", "values": [{"measurement": "inhibition", "value": 6, "unit": "%"}]}, {"molecule": "Cc1ccc(CNC(=O)CCCn2c(=O)c3ccccc3n(CC(=O)NCc3ccco3)c2=O)cc1", "values": [{"measurement": "inhibition", "value": 0, "unit": "%"}]}, {"molecule": "COc1cc(S(=O)(=O)N2CCOCC2)ccc1NC(=O)COC(=O)C12CC3CC(CC(C3)C1)C2", "values": [{"measurement": "inhibition", "value": 1, "unit": "%"}]}, {"molecule": "CCN(C(=O)c1cccs1)c1nnc(-c2ccncc2)s1", "values": [{"measurement": "inhibition", "value": 0, "unit": "%"}]}, {"molecule": "Cc1cc(NC(=O)COC(=O)C2COc3ccccc3O2)no1", "note": "(stereo unspecified)", "values": [{"measurement": "inhibition", "value": 4, "unit": "%"}]}, {"molecule": "CCN1CCN(CCCNC(=O)c2cn(CCOC)c(=O)c3c2c2ccccc2n3C)CC1", "values": [{"measurement": "inhibition", "value": 0, "unit": "%"}]}, {"molecule": "COc1ccc(CN2CC(C(=O)NCc3ccccn3)CC2=O)cc1", "note": "(stereo unspecified)", "values": [{"measurement": "inhibition", "value": 5, "unit": "%"}]}, {"molecule": "O=C1CCCC2=C1C(c1ccsc1)CC(=O)N2c1ccccc1", "note": "(stereo unspecified)", "values": [{"measurement": "inhibition", "value": 0, "unit": "%"}]}, {"molecule": "COc1ccc(OC)c(-c2nc3c(C)n[nH]c(=O)c3[nH]2)c1", "values": [{"measurement": "inhibition", "value": 0, "unit": "%"}]}, {"molecule": "CC12C(=O)N(CCC(=O)O)C(=O)C1C1C=CC2C1", "note": "(stereo unspecified)", "values": [{"measurement": "inhibition", "value": 0, "unit": "%"}]}, {"molecule": "Cc1c(C)c2cc(Cl)c(O)c(CN3CCCCC3)c2oc1=O", "values": [{"measurement": "inhibition", "value": 1, "unit": "%"}]}, {"molecule": "Cc1cccc2sc(NC(=O)CN(C)S(=O)(=O)c3cccs3)nc12", "values": [{"measurement": "inhibition", "value": 2, "unit": "%"}]}, {"molecule": "c1ccc(-c2nn3c(Cn4nnc5ccccc54)nnc3s2)nc1", "values": [{"measurement": "inhibition", "value": 0, "unit": "%"}]}, {"molecule": "CCOC(=O)c1c(-c2ccc(C)o2)csc1NC(=O)COC(=O)c1cccs1", "values": [{"measurement": "inhibition", "value": 5, "unit": "%"}]}, {"molecule": "Cc1nc2sc(C(c3cccs3)N3CC(C)CC(C)C3)c(O)n2n1", "note": "(stereo unspecified)", "values": [{"measurement": "inhibition", "value": 0, "unit": "%"}]}, {"molecule": "CC1(C)CC(=O)c2cnc(NC(=O)CSc3nc4ccccc4o3)nc2C1", "values": [{"measurement": "inhibition", "value": 0, "unit": "%"}]}, {"molecule": "COc1ccc(C(=O)NCc2ccccc2OC)cc1", "values": [{"measurement": "inhibition", "value": 0, "unit": "%"}]}, {"molecule": "CCCCc1n[nH]c2c1C(=O)CC(C)(C)C2", "values": [{"measurement": "inhibition", "value": 0, "unit": "%"}]}, {"molecule": "Cc1ccc(S(=O)(=O)N2CCCC2)cc1S(=O)(=O)N1CCCC1", "values": [{"measurement": "inhibition", "value": 0, "unit": "%"}]}, {"molecule": "Cc1noc(C)c1S(=O)(=O)N1CCC(C(=O)Nc2ccccn2)CC1", "values": [{"measurement": "inhibition", "value": 4, "unit": "%"}]}, {"molecule": "COc1cccc(NC(=O)C2CCN(c3ncccn3)CC2)c1", "values": [{"measurement": "inhibition", "value": 2, "unit": "%"}]}, {"molecule": "CCOc1ccccc1C(=O)NCC(=O)OCC(=O)N1C(C)CCCC1C", "note": "(stereo unspecified)", "values": [{"measurement": "inhibition", "value": 7, "unit": "%"}]}, {"molecule": "CCCn1cc(C(CC(=O)O)C(=O)O)c2ccccc21", "note": "(stereo unspecified)", "values": [{"measurement": "inhibition", "value": 8, "unit": "%"}]}, {"molecule": "COc1ccc(NC(=O)c2cnc3n(c2=O)CCS3)cc1OC", "values": [{"measurement": "inhibition", "value": 0, "unit": "%"}]}, {"molecule": "Cc1[nH]nc2c1C(C1CC=CCC1)C(C#N)=C(N)O2", "note": "(stereo unspecified)", "values": [{"measurement": "inhibition", "value": 3, "unit": "%"}]}, {"molecule": "COc1ccc(-c2ccc(-c3nnc(-c4ccncc4)o3)cc2)cc1", "values": [{"measurement": "inhibition", "value": 4, "unit": "%"}]}, {"molecule": "CCOC(=O)Nc1c(O)ccc2oc(C)c(-c3ccccc3)c12", "values": [{"measurement": "inhibition", "value": 0, "unit": "%"}]}, {"molecule": "COCc1cc(=O)[nH]c(Nc2nc3ccccc3o2)n1", "values": [{"measurement": "inhibition", "value": 0, "unit": "%"}]}, {"molecule": "Cc1ccc2c(COn3nnc4ccc(S(=O)(=O)N(C)C)cc43)cc(=O)oc2c1C", "values": [{"measurement": "inhibition", "value": 3, "unit": "%"}]}, {"molecule": "CC12COC3(C(=O)Nc4ccc(Cl)cn4)CC1CCC32C", "note": "(stereo unspecified)", "values": [{"measurement": "inhibition", "value": 0, "unit": "%"}]}, {"molecule": "O=C(N1CCCCCC1)N1CCN(C(=O)N2CCOCC2)CC1", "values": [{"measurement": "inhibition", "value": 0, "unit": "%"}]}, {"molecule": "CCSc1nncn1/N=C/c1ccc(OC)c(OC)c1", "values": [{"measurement": "inhibition", "value": 4, "unit": "%"}]}, {"molecule": "CN(c1ccccc1C(N)=O)S(=O)(=O)c1ccccc1", "values": [{"measurement": "inhibition", "value": 10, "unit": "%"}]}, {"molecule": "Clc1ccc(OCc2nc(-c3ccccn3)no2)c(Br)c1", "values": [{"measurement": "inhibition", "value": 0, "unit": "%"}]}]}
